The nature of test [1]: ATG_NFI_CIS: Attagene CIS-FACTORIAL HepG2 Assay for human Nuclear Factor I (NFI) (AID 2282989). To be noted: HepG2 cis-regulatory reporter, NFI response element transcription; actives raise or lower the signal. An outline of the steps:
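HepG2, transient MRTU, 24 h exposure; RNA→cDNA→PCR→FAM label→HpaI→CE fluorescence. Bidirectional fit, DMSO = baseline.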

The target of test [2] is Myc proto-oncogene protein (Homo sapiens) (UniProt P01106). Kind of test: ATG_Myc_CIS: Attagene CIS-FACTORIAL HepG2 Assay for human Myelocytomatosis (Myc) Proto-Oncogene Transcription Factor (AID 2282990). The following applies: HepG2, Attagene cis-reporter transcription factor activity; actives raise or lower the signal. The procedure, abridged:
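Fluorescence intensity of reporter-specific cDNA fragments, separated by capillary electrophoresis, gives the signal. Transfected HepG2 cells carrying cis-promoter reporter constructs are incubated with compound for 24 h; DMSO serves as baseline.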

The nature of test [3]: ATG_NF_kB_CIS: Attagene CIS-FACTORIAL HepG2 Assay for human Nuclear Factor Kappa B (NF-kB) (AID 2282991). To be noted: HepG2 Attagene cis-factorial NF-kB reporter mRNA; actives raise or lower the signal. The procedure, abridged:
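Endpoint from a 52-component multiplexed HepG2 reporter panel: cis-regulated transcription units transiently transfected, 24 h dosing, reporter mRNA quantified by RT-PCR and capillary electrophoresis, scored as increase or decrease against DMSO.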

Test [4] in a line: ATG_NRF2_ARE_CIS: Attagene CIS-FACTORIAL HepG2 Assay for human Nuclear Factor Erythroid 2 Related Factor 2 (NFR2) response to Antioxidant Response Elements (ARE) (AID 2282992).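 For AC50: reporter mRNA level measured by RT-PCR and capillary electrophoresis fluorescence.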 The following applies: HepG2 Attagene ARE/NRF2 reporter, transcription factor activity; actives raise or lower the signal. The procedure, abridged: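 Fluorescence intensity of reporter-specific cDNA fragments, separated by capillary electrophoresis, reflects mRNA induction in transfected HepG2 cells at 24 h. Activity is fitted bidirectionally, DMSO serving as baseline.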

Test [5] is described as follows: ATG_Oct_MLP_CIS: Attagene CIS-FACTORIAL HepG2 Assay for human Octamer-Binding Transcription Factor (Oct) (AID 2282993). To be noted: HepG2 Attagene cis-factorial Oct reporter, mRNA; actives raise or lower the signal. The procedure, abridged:
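Multiplexed cis-reporter assay in human liver HepG2 cells, 24 h incubation. Reporter RNA amplified and labelled, then resolved by capillary electrophoresis; DMSO serves as negative control and baseline.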

The target of test [6] is Cellular tumor antigen p53 (Homo sapiens) (UniProt P04637). Kind of test: ATG_p53_CIS: Attagene CIS-FACTORIAL HepG2 Assay for human p53 Transcription Factor (AID 2282994). The following applies: HepG2 p53 cis-element reporter, Attagene mRNA; actives raise or lower the signal. An outline of the steps:
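Transiently transfected HepG2 (multiple cis reporter transcription units); exposure 24 h; reporter RNA via RT-PCR, 6-FAM extension, 2 h HpaI digest at 37 C, CE detection; DMSO baseline.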

A short description of test [7]: BSK_3C_TissueFactor: BioMAP Diversity Plus: 3C Assay for Tissue Factor Biomarker Activity (AID 2282997). The following applies: BioMAP 3C HUVEC, tissue factor biomarker readout; actives raise or lower the signal. The procedure, abridged:
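Readout: Tissue Factor ELISA. Cells: human primary umbilical vein endothelium. Time: 24 h after dosing. Analysis: bidirectional fit, DMSO baseline.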

Test [8] is described as follows: BSK_3C_uPAR: BioMAP Diversity Plus: 3C Assay for Urokinase-type plasminogen activator receptor (uPAR) Biomarker Activity (AID 2282998). The following applies: BioMAP 3C HUVEC, uPAR biomarker ELISA; actives raise or lower the signal. The procedure, abridged: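 Dose primary human umbilical vein endothelial cells, incubate 24 h, measure cell-surface uPAR by ELISA, then fit the signal in both directions against the DMSO negative control.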

Test [9] in a line: BSK_3C_VCAM1: BioMAP Diversity Plus: 3C Assay for Vascular cell adhesion molecule 1 (VCAM1) Biomarker Activity (AID 2282999). To be noted: BioMAP 3C HUVEC, VCAM1 ELISA, cytokine-stimulated; actives raise or lower the signal. An outline of the steps:
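HUVEC primary cells, 24 h compound exposure; VCAM-1 by ELISA; gain/loss of signal fitted bidirectionally vs DMSO baseline.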
A general note: An ELISA detects its analyte on a solid surface through an enzyme-linked reagent.

Test [10] can be described thus: BSK_4H_Eotaxin3: BioMAP Diversity Plus: 4H Assay for Eotaxin 3 Biomarker Activity (AID 2283000).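 For outcome: CCL26 protein level quantified by ELISA in parallel with SRB cytotoxicity check.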 To be noted: primary human endothelial cells (HUVEC); actives raise or lower the signal. An outline of the steps:
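HUVEC, 24 h post-dose, ELISA for Eotaxin-3/CCL26. Gain or loss of signal fitted bidirectionally vs DMSO baseline.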

Where “and” joins values, the source holds several entries; their conditions need not be identical. Identical values can stand only once. A structure can be active in one record and inactive in another. Calls of active or inactive are those of the source. Rule for the calls: active = hit-call score of the fitted dose curve at least 0.9, where 1 is the maximum; inactive = score below 0.9.

Myc proto-oncogene protein (Homo sapiens), sequence (P01106 whole entry, looked up, the tested form may be a part): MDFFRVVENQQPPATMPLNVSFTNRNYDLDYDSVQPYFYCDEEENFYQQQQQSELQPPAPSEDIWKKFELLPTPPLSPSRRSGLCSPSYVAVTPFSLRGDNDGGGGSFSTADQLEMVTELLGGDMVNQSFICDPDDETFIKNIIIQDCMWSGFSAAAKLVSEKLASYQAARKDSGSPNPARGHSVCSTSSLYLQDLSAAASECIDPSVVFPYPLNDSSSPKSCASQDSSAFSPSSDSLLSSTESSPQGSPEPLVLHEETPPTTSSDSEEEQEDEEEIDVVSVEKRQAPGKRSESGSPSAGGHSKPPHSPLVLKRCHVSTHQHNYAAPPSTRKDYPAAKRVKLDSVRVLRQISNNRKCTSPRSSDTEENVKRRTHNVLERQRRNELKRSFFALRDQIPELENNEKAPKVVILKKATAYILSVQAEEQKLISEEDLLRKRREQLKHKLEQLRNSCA
Cellular tumor antigen p53 (Homo sapiens), sequence (P04637 whole entry, looked up): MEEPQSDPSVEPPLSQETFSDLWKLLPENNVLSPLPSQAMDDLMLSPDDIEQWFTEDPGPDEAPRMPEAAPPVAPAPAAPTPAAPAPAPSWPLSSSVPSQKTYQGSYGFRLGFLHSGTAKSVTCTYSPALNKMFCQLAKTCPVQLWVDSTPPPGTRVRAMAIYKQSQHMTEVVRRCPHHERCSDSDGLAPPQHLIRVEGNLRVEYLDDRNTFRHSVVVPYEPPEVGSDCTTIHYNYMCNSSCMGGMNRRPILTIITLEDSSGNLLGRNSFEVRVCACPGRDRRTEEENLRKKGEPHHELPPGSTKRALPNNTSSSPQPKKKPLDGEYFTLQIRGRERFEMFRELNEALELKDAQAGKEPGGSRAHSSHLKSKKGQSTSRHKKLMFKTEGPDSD

With `CC(C)(C)c1ccc(O)c(C(C)(C)C)c1`, the call in test [1], in [2], in [3], in [4], in test [5] and in [6] was inactive. The concentration at half-maximal activity (AC50) (as a rule, the concentration giving half of the maximal activity seen) was 8.52 µM (active) in [7], 9.34 µM (active) in test [8], 12.4 µM (active) in test [9] and 12.1 µM (active) in [10].

Turning to `Oc1cc2ccccc2c2ccccc12`, the compound was classed as inactive in [1], in test [2], in [3], in test [4], in [5] and in test [6]. Further, the half-maximal activity concentration (AC50) is 8.37 µM (active) in [7], 11.2 µM (active) in [8], 8.07 µM (active) in test [9] and 7.88 µM (active) in test [10].

`CC(O)C(=O)O` (stereo not given): the result in test [1], in test [2], in test [3], in test [4], in [5] and in test [6] was inactive.

For the compound `Cc1ccc(S(=O)(=O)O)c(C)c1`, the call in test [1], in [2], in [3], in test [4], in test [5] and in test [6] was inactive.

As to `CCC(C)(C)C1CCC(O)CC1` (stereo not given), the compound was classed as inactive in [1], in test [2], in test [3], in [4], in [5] and in test [6]. Further, the outcome in test [7], in test [8], in test [9] and in [10] was inactive.

Consider `OCCC(F)(F)C(F)(F)C(F)(F)C(F)(F)C(F)(F)C(F)(F)C(F)(F)C(F)(F)F`, for which the AC50 in test [1] is 46 µM (active) and 150 µM (active); in test [2], 150 µM (active); in [3], 24.4 µM (active); in [4], 24.6 µM (active) and 37.3 µM (active); in test [5], 46.6 µM (active) and 113 µM (active); in [6] it was 150 µM (active). For the same compound, the AC50 is 43.1 µM (active) and 10.6 µM (active) in test [7]; 19.5 µM (active) and 16.5 µM (active) in test [8]; 30 µM (active) and 21.8 µM (active) in test [9]; 46 µM (active) and 14.9 µM (active) in test [10]. Also, the outcome in test [2], in test [3], in test [6], in [7], in test [8] and in [9] was inactive. Moreover, the outcome in test [10] was inactive.

In the case of `O=C(/C=C/c1ccc(O)cc1)CC(=O)/C=C/c1ccc(O)cc1`, the result in test [1], in test [2], in test [3], in test [5] and in test [6] was inactive. Moreover, the AC50 in [4] is 2.65 µM (active).

Take `C#C[C@]1(O)CC[C@H]2[C@@H]3CCC4=CC(=O)CC[C@@H]4[C@H]3CC[C@@]21C`: the compound was called inactive in test [1], in test [2], in test [3], in [4], in test [5] and in [6]. For the same compound, the result in [9] and in test [10] was inactive. Also, the AC50 is 100 µM (active) and 79.6 µM (active) in [4]; 15.3 µM (active) in test [7]; 5.42 µM (active) in test [8].

Regarding `OCCC(F)(F)C(F)(F)C(F)(F)C(F)(F)C(F)(F)C(F)(F)F`, the AC50 in test [1] was 153 µM (active); in test [4], 50.3 µM (active); in test [5] it was 136 µM (active); in test [7], 46.3 µM (active) and 30 µM (active); in [8], 43.6 µM (active) and 47.3 µM (active); in [9] it was 51.7 µM (active). In addition, the AC50 in test [10] is 0.436 µM (active). In addition, the result in [1], in test [2], in [4], in test [5], in test [6] and in [7] was inactive. Besides, the result in test [8], in test [9] and in test [10] was inactive.

As to `COc1cc(CCC(=O)CC(=O)CCc2ccc(O)c(OC)c2)ccc1O`, the compound was called inactive in test [1], in test [2] and in test [3]. Also, the results for the half-maximal activity concentration (AC50) in [4], in [5] and in [6] were 24.8 µM (active), 68.8 µM (active) and 100 µM (active), respectively.

`COc1ccc([N+](=O)[O-])cc1N`: the outcome in test [1], in [2], in [3], in test [4], in test [5] and in test [6] was inactive. For the same compound, the outcome in [7], in test [8], in [9] and in test [10] was inactive.

With `CCCCCCCCCCCCCCCS(=O)(=O)Oc1ccccc1`, the compound was called inactive in test [1], in test [2], in test [3], in test [4], in test [5] and in test [6]. Further, the outcome in test [7], in test [8], in test [9] and in test [10] was inactive.

As to `Cc1cc(CCN2CCN(c3nsc4ccccc34)CC2)cc2c1NC(=O)CC2(C)C`, the result in [1], in test [2], in test [3] and in [6] was inactive. Further, the concentration at half-maximal activity (AC50) in [4] is 4.32 µM (active); in test [5], 8.81 µM (active); in test [7], 26.9 µM (active); in test [8], 26.6 µM (active); in test [9], 33.2 µM (active); in test [10], 33.6 µM (active).

For `CC(C)(C)c1cc(C(C)(C)C)c(O)c(C(C)(C)C)c1`, the AC50 is 54.2 µM (active) in test [1]; 49.6 µM (active) and 57.1 µM (active) in test [4]; 27.6 µM (active) and 43.2 µM (active) in test [5]. The call in test [1], in test [2], in [6], in test [7], in test [8] and in test [9] was inactive. In [10], the outcome was inactive.

For `CCc1ccc(CCOc2ccc(CC3SC(=O)NC3=O)cc2)nc1` (stereo not given), the compound was called inactive in test [1], in [2], in [3], in test [4], in test [5] and in test [6]. The outcome in test [7], in test [8], in [9] and in test [10] was inactive. For the same compound, in [4], the AC50 is 25.6 µM (active).

On to `NCC(F)(F)C(F)(F)C(F)(F)C(F)(F)C(F)(F)C(F)(F)C(F)(F)F`, for which the compound was called inactive in test [1], in [2], in test [3], in [4], in test [5] and in [6]. For the same compound, the result in [7], in test [8], in test [9] and in test [10] was inactive.

For the compound `CC#C[C@]1(O)CC[C@H]2[C@@H]3CCC4=CC(=O)CCC4=C3[C@@H](c3ccc(N(C)C)cc3)C[C@@]21C`, the concentration at half-maximal activity (AC50) in test [1] is 153 µM (active) and 64.1 µM (active) and 34.2 µM (active); in test [2] it was 160 µM (active) and 100 µM (active); in [3], 67.9 µM (active); in test [4], 28.1 µM (active) [middle of 4 runs]; in [8] it was 31.2 µM (active); in test [9] it was 32.2 µM (active). In addition, the half-maximal activity concentration (AC50) in [10] is 38.1 µM (active). The call in [1], in test [2], in test [3] and in test [7] was inactive.
